Laboratory results: PubChem BioAssay (NCI)
This is part of a sample that, as a whole, favours compounds with a hit. Of some 83,000 tested, about 20% had one in any assay.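 Single-concentration screen, 48 h exposure, 96-well plates. Endpoint: percent growth. Below 10 = active.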 Unmarked numbers belong to inactive results. Activity calls are given as the source filed them.

Assays:
Assay in all cases: NCI-60 one-dose screen, 48 h (100 = growth as untreated, 0 = no growth, -100 = all killed)
Conditions in all cases: 10 µM
NCI-H23 lung = tested on: NCI-H23 lung
NCI-H226 lung = tested on: NCI-H226 lung
HOP-62 NSCLC = tested on: HOP-62 NSCLC
NCI-H460 lung = tested on: NCI-H460 lung
HOP-92 NSCLC = tested on: HOP-92 NSCLC
NCI-H522 lung = tested on: NCI-H522 lung
A549/ATCC NSCLC = tested on: A549/ATCC NSCLC
786-0 renal = tested on: 786-0 renal
COLO 205 colon = tested on: COLO 205 colon
DU-145 prostate = tested on: DU-145 prostate
K-562 leukemia = tested on: K-562 leukemia
MALME-3M melanoma = tested on: MALME-3M melanoma
MDA-MB-231 breast = tested on: MDA-MB-231 breast
RXF 393 renal = tested on: RXF 393 renal
SF-268 CNS = tested on: SF-268 CNS
SF-295 CNS = tested on: SF-295 CNS
SF-539 CNS = tested on: SF-539 CNS
UACC-257 melanoma = tested on: UACC-257 melanoma
M14 melanoma = tested on: M14 melanoma

SMILES	growth (NCI-H23 lung)	growth (NCI-H226 lung)	growth (HOP-62 NSCLC)	growth (NCI-H460 lung)	growth (HOP-92 NSCLC)	growth (NCI-H522 lung)	growth (A549/ATCC NSCLC)	growth (786-0 renal)	growth (COLO 205 colon)	growth (DU-145 prostate)	growth (K-562 leukemia)	growth (MALME-3M melanoma)	growth (MDA-MB-231 breast)	growth (RXF 393 renal)	growth (SF-268 CNS)	growth (SF-295 CNS)	growth (SF-539 CNS)	growth (UACC-257 melanoma)	growth (M14 melanoma)
O=C(Nc1ccc(NS(=O)(=O)c2ccc(F)cc2)cc1)C12CC3CC(CC(C3)C1)C2	94.9%	92%	104%	101%	106%	86.4%	86.6%	103%	101%	103%	74.7%	87.1%	96.2%	105%	97.4%	91.2%	106%	91.6%	96.6%
COc1ccc2nc(-c3ccc(Cl)cc3)cc(-c3nnc(SC/C(=N\O)c4ccccc4)n3-c3ccccc3)c2c1	92.9%	82.5%	109%	86.9%	95.4%	82.7%	63.1%	88.1%	98.7%	84.3%	59%	118%	86.3%	66.7%	83.5%	102%	103%	72.1%	78.6%
CC(CN(C)C)Oc1ccc(OC(C)CN(C)C)c2c1C(=O)c1ccccc1C2=O (centres undefined)	41.6%	44.5%	49.3%	17.2%	49.1%	41.1%	22.5%	51%	3.02% (active)	46.1%	24.5%	67.6%	40.9%	59.2%	47.8%	48.2%	51%	72.8%	56.6%
O=C(CSc1nnc(-c2ccc(Cl)cc2)o1)Nc1ccc(C(=O)/C=C/c2ccc(Cl)cc2)cc1	87.7%	93.3%	95.8%	98.2%	106%	86.8%	95.6%	99.9%	117%	103%	93.4%	114%	104%	99.1%	99.7%	101%	117%	98.7%	104%
Cc1cccc(N=Cc2ccccc2O)c1C	94.8%	104%	103%	114%	97.3%	114%	88.2%	94.5%	106%	126%	98.3%	91.7%	102%	110%	116%	106%	102%	94.6%	105%
Cc1nn(-c2ccc(-c3ccc(OC(F)(F)F)cc3)cc2)c2nc(Cc3ccccc3)nc(N)c12	64.9%	42.5%	45.9%	3.39% (active)	59%	73.7%	16.7%	5.79% (active)	65.2%	75.5%	63.7%	83.8%	48.3%	77.9%	54.3%	47.7%	80.3%	78.8%	69%
Cc1ccc(NCCN(C)CC(C)O)c2c(=O)c3ccccc3sc12 (centres undefined)	57.4%	66.1%	48%	15.6%	32.4%	44.4%	21.6%	40.5%	-43.3% (active)	47.4%	0.188% (active)	34.6%	36.9%	24.8%	56.6%	53.3%	53.2%	45.9%	-49% (active)
COc1cc(-c2nn(-c3ccc(NC(=O)NCCNS(=O)(=O)c4ccc(F)cc4)cc3)cc2-c2ccncc2)ccc1Cl	12.7%	36.2%	29.7%	0.926% (active)	-6.87% (active)	-10.4% (active)	15.7%	-8.2% (active)	-63.5% (active)	8.28% (active)	2.45% (active)	24.8%	-30.7% (active)	2.59% (active)	7.56% (active)	-39.5% (active)	-46.4% (active)	41.2%	-18% (active)
CCc1ccc(-c2ccc(-n3nc(C)c4c(N)nc(Cc5ccccc5)nc43)cc2)cc1	77.2%	56.6%	65.6%	51.4%	47.2%	49.2%	52.4%	46.6%	95.3%	77%	7.44% (active)	106%	38.2%	75.7%	66.1%	70.8%	80.9%	71.9%	30.3%
COc1cc2cc(Oc3ccc(NC(=O)c4cc(C(F)(F)F)cc(C(F)(F)F)c4)cc3)c(C)nc2cc1OC	32.6%	53.6%	84.7%	26.9%	-6.21% (active)	34%	30.7%	64.5%	51.7%	60.4%	23.3%	73.7%	59.2%	56.8%	74.7%	6.46% (active)	75.2%	60.4%	61.6%
COc1cc(C(=O)n2nc(-c3cc(OC)c(OC)c(OC)c3)nc2N)cc(OC)c1OC	92.9%	98.7%	85.8%	103%	82%	82.1%	98.5%	96.6%	99.4%	101%	77.8%	103%	108%	114%	93.4%	92.7%	96.6%	101%	89.9%
O=S(=O)(O)c1cccc(Nc2ccc3ccccc3c2)c1	92%	86.5%	84.4%	101%	74.8%	87.9%	94.1%	104%	97.8%	109%	98.7%	88.1%	90.1%	107%	95.8%	104%	102%	89.7%	92.7%
COc1cc2cc(Oc3ccc(NC(=O)Nc4ccc(C(F)(F)F)cc4)cc3)c(C)nc2cc1OC	79.3%	20.9%	18.8%	42.8%	56.3%	63.2%	32.4%	74.9%	40.4%	71.4%	57.1%	82.9%	80.9%	6.29% (active)	79.3%	56%	96.9%	66.5%	95.2%
COc1ccc(-c2csc(NC(=O)c3ccc(Cc4n[nH]c(=O)c5cccnc45)cc3)n2)cc1	80.4%	71.4%	92%	97.4%	75.3%	80.7%	101%	99.2%	110%	108%	82.9%	86.8%	79.7%	72.4%	97.1%	86.6%	87.1%	94.5%	103%
Cc1cc(CCNC=O)c(C)c2c1sc1ccccc12	86.6%	77.2%	86.2%	104%	91.2%	101%	82.9%	106%	124%	112%	97.2%	105%	79.9%	80%	92.5%	94.8%	87.2%	90.1%	118%
COc1ccc(-c2cc(-c3ccc(Cl)cc3)nc(SCCCC(=O)NO)n2)cc1	0.964% (active)	-2.21% (active)	5.55% (active)	0.515% (active)	1.25% (active)	-12.1% (active)	5.47% (active)	3.69% (active)	2.04% (active)	9.82% (active)	7.35% (active)	-11.8% (active)	1.61% (active)	-21% (active)	2.08% (active)	-19.1% (active)	4.55% (active)	3.4% (active)	-31.1% (active)
